Assay outcomes from PubChem BioAssay.
Sm TGR inh – blocks Schistosoma mansoni thioredoxin glutathione reductase; Q962Y6; purified TGR, DTNB reduction, TNB absorbance 405 nm; Potency, µM (doses to about 114 µM), for the others: at the highest dose activity change, negative = inhibition, actives largely listed as inhibitors; 3% of 360,000 active; AID 485364; further: nearly all actives have a fitted effect of over 60% in size
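TGR 20 nM + NADPH 100 uM (dispensed conc.), cpd preinc 15 min RT; start with NADPH (500 uM addition) then DTNB (15 mM addition). Kinetic TNB absorbance, 405 nm filter. Four-parameter Hill fit across titration.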
Tb PYK inh – T. brucei pyruvate kinase inhibition; TbPYK enzyme, Kinase-Glo Plus ATP luminescence, 45 min; Potency, µM (series often up to 76.8 µM), inactives show top-dose activity, negative = inhibition, most hits filed as inhibitors; 0.12% of 410,000 active; further: nearly all actives have a fitted effect of over 50% in size
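Activity of T. brucei pyruvate kinase was followed by Kinase-Glo Plus luminescence after the enzyme reacted 45 min at room temperature with 130 uM ADP (final) and substrate. Test compounds were added before ADP at multiple concentrations.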
RE007 growth inh – less growth of the S. pombe RE007 Vpr strain. 0.21% of 360,000 active. Potency, µM (doses to about 92.2 µM), inactives show at the highest dose activity change, negative = less growth, actives largely listed as inhibitors. AID 651644. S. pombe RE007 Vpr strain, BacTiter-Glo ATP luminescence, 24 h; active means well fitted falling curve with a large enough effect; inconclusive means small, poorly fitted or top-dose-only effect; inactive means no such curve, though single readings can be large or run the other way; further: nearly all actives have a fitted effect of over 50% in size
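Fission yeast RE007 carrying one integrated HIV-1 vpr copy, seeded at OD 0.01 in PMG+AL medium with 23 nL pinned compound. Grown 24 h at 30 degrees; viability read by BacTiter-Glo luminescence after 5 min.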
FMDV inh – blocks foot and mouth disease virus | Potency, µM (doses to about 57.9 µM), for the others: top-dose activity change, negative = inhibition, actives largely listed as inhibitors | AID 1159524 | FMDV antiviral cell-based qHTS | 1.2% of 410,000 active; calls by dose curve; tested in HEK293T cells; further: read-out not given here; nearly all actives have a fitted effect of over 45% in size
Active calls of the source: *; ? = inconclusive; / = not tested or not shown; [ ] = remark or other dose. Shown are actives, neighbours in structure and some others; about 3.7% of the full set was active somewhere. Unless noted, the call rests on the fitted dose curve; in most records, active means well fitted curve in the direction sought with a large enough effect; inconclusive means small, poorly fitted or top-dose-only effect, or another doubt; inactive means no such curve, though single readings can be large; an effect the other way counts as inactive or inconclusive. On the % scale 0 is the no-effect control and ±100 the full control effect; potency means the concentration at half of the fitted maximal effect.

SMILES	Sm TGR inh	Tb PYK inh	RE007 growth inh	FMDV inh
O=C1CC(N2CCN(c3ccccc3)CC2)C(=O)N1c1cccc(Cl)c1 (configuration not stated)	?	1%	-78%	5%
c1ccc(-n2ncc3c(N4CCCCC4)ncnc32)cc1	3%	-5%	-15%	-86%
O=C1C(Cl)=C(NCCN2CCOCC2)C(=O)c2ncccc21	/	/	/	16µM*
COc1ccccc1OCC(=O)NCC(c1cccs1)N1CCOCC1 (configuration not stated)	-6%	6%	4%	-17%
Cc1sc2ncnc(N(C)Cc3ccco3)c2c1C	-2%	3%	1%	22µM*
Cc1noc(C)c1S(=O)(=O)N(CC(=O)Nc1ccc(F)cc1F)c1ccc(C(C)C)cc1	8%	-6%	/	?
CC(NC(=O)c1cccnc1)c1nnc2n1CCN(Cc1ccc(-c3ccccc3Cl)o1)CC2 (configuration not stated)	/	/	/	11%
CCOC(=O)Cc1csc(NC(=O)COc2ccc(N(C)S(=O)(=O)c3cccs3)cc2)n1	2%[11.4 µM]	-2%	-7%	25µM*
COc1cc(/C=C2/SC(=O)N(CC(=O)N3CCCC3)C2=O)ccc1Oc1ccc([N+](=O)[O-])cn1	0%	2%	7%	32µM*
C=C(CN(C)C)C(=O)c1ccc(OC2OC(COC(C)=O)C(OC(C)=O)C(OC(C)=O)C2OC(C)=O)cc1 (configuration not stated)	/	-12%	1%	10µM*
COc1ccc2cc(CN(Cc3ccco3)Cc3nnnn3C3CCCCC3)c(=O)[nH]c2c1	-32%	-2%	2%	-14%
Cc1coc2cc3oc(=O)c(CC(=O)NCCc4ccccc4)c(C)c3cc12	2%	4%	/	-3%
COc1cccc(-n2c(SC)nnc2C2CCN(Cc3nc4ccccc4s3)CC2)c1	/	/	/	-13%
COc1ccc(CNC(=O)c2nc(S(=O)(=O)Cc3ccccc3)ncc2Cl)cc1	2.5µM*	19%	-7%	22µM*
CCN1CCN(C(c2ccccc2F)c2c(O)cc(C)n(CCOC)c2=O)CC1 (configuration not stated)	7.9µM*	1%	/	-22%
O=C(/C=C/c1ccco1)OCn1nnc2ccccc2c1=O	22µM*	-2%	-11%	15%
CCC(Oc1ccccc1F)C(=O)N1CCC(c2nc3ccccc3s2)CC1 (configuration not stated)	-1%	-5%	/	25µM*
O=C1c2ccccc2CC[C@H]1CNCCc1ccc(O)cc1	/	/	/	-6%
COc1cc(OC)cc(N2C(=O)CC(N3CCC(C(=O)N4CCCCC4)CC3)C2=O)c1 (configuration not stated)	?	3%	32µM*	-4%
CC1(C)CC(=O)C2=C(C1)OC(N)=C(C#N)C21CCC2(CC1)OCCO2	22µM*	-10%	-7%	/
O=C(NC1CCCCC1)c1nn2c(C(F)(F)F)cc(-c3ccco3)nc2c1Br	25µM*	-2%	9%	0%
Cc1ccc(S(=O)(=O)C(CNC(=O)C(=O)NCCc2ccccc2)c2ccco2)cc1 (configuration not stated)	45µM*	-1%	/	?
COC(=O)COC(=O)c1ccc(Oc2nc(OC)nc(N(C)C)n2)cc1	2.2µM*	/	39%[3.69 µM]	-19%
c1ccc(Cn2c(-c3ccco3)nc3nc4ccccc4nc32)cc1	?	8%	-5%	26%
Cc1[nH]nc2c1C(C1CC=CCC1)C(C#N)=C(N)O2 (configuration not stated)	-15%	1%	0%	25µM*
SMILES	Sm TGR inh	Tb PYK inh	RE007 growth inh	FMDV inh
COc1ccc(S[C@@H]2C[C@@H](C(=O)Nc3ccc4nccnc4c3)N(C3Cc4ccccc4C3)C2)cc1	/	/	/	10%
COc1cccc(CN2CCNC(=O)C2CC(=O)O)c1OC (configuration not stated)	40µM*	5%	-7%	3%
COc1cccc(CC2(CO)CCCN(Cc3ccc(-c4ccco4)cc3)C2)c1 (configuration not stated)	18µM*	-25%	1%	-13%
Cc1c(C(=O)OC2CCC(C)CC2)[nH]c2c1C(=O)CC(c1ccccc1Cl)C2 (configuration not stated)	12%	0%	/	-20%
COc1cccc(-n2cc(CN(C)Cc3nc(Cc4cccc(F)c4)no3)cn2)c1	3%	0%	1%	-4%
CCCC(=O)N(Cc1cc(=O)[nH]c2ccccc12)c1ccc(OC)cc1	-1%	-12%	-9%	-16%
O=C(c1cccc(F)c1)N1CCN(Cc2ccco2)CC1	-27%	-8%	1%	-21%
Cc1ccc(C(=O)NC(=S)NCc2cccnc2)c(C)c1	45µM*	-1%	7%	1%
